# TDP1 block: blocks human tyrosyl-DNA phosphodiesterase 1; Q9NUW8; recombinant TDP1, AlphaScreen DNA substrate cleavage; Potency, µM (titrated, usually from 130 µM), inactives show at the highest dose activity change, negative = inhibition, usual class: inhibitors; 350,000 compounds, 0.28% hits; also: potency is read from the fitted curve at half-maximal effect; % is scaled to controls: 0 for no effect and ±100 for the full control effect; nearly all actives have a fitted effect of over 40% in size
# Target sequence (Q9NUW8 whole entry, looked up): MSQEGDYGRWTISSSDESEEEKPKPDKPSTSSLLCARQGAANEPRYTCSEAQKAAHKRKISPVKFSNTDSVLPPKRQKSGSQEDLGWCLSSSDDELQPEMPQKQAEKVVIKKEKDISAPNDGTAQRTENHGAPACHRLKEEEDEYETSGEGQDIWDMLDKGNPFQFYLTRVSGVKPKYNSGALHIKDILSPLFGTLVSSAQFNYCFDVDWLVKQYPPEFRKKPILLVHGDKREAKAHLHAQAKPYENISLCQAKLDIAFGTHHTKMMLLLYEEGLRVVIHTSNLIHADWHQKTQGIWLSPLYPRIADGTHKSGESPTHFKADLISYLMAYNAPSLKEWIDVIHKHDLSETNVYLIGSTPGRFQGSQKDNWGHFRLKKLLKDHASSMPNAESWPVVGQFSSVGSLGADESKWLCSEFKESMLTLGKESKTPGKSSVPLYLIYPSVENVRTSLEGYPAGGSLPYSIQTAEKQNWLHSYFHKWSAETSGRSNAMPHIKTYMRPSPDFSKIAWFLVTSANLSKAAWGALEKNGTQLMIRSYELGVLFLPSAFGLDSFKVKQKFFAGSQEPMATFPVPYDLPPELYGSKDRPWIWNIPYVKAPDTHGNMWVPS
#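 AlphaScreen read-out: signal falls as enzyme removes the 3' tyrosine-FITC from a 5'-biotinylated DNA oligo (15 nM, 5 min, RT). Enzyme was E. coli-made recombinant Tdp1 at 1 nM, exposed to compound for 15 min beforehand; beads 10 ug/ml, 10 min.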
# DT40 TDP1 CPT: DT40-hTDP1 cell growth loss with CPT; chicken DT40 Tdp1-/-;hTDP1 cells + 20 nM CPT, ATP luminescence, 48 h; Potency, µM (highest dose often 46.2 µM), inactives show at the top dose activity change, negative = growth inhibition, actives largely listed as inhibitors; 420,000 compounds, 12% hits; also: potency is read from the fitted curve at half-maximal effect; % is scaled to controls: 0 for no effect and ±100 for the full control effect; nearly all actives have a fitted effect of over 55% in size
#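 Chicken DT40 Tdp1-/- cells stably complemented with human TDP1 were seeded at 400 cells/well in medium containing 20 nM camptothecin, exposed to pin-transferred compounds, and grown at 37 °C for at least 48 hr. Viability was read as ATP luminescence.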
# TGFb SMAD3 inh: blocks TGF-b signaling | Potency, µM (top dose mostly 46.1 µM), without a hit: top-dose activity, negative = inhibition, most hits filed as inhibitors | 410,000 compounds, 1.2% hits | HepG2 CAGA-GFP TGF-b/SMAD3 reporter, GFP fluorescence, 18 h; TGF-beta stimulated, 500 pg/mL final | AID 588855; also: potency is read from the fitted curve at half-maximal effect; % is scaled to controls: 0 for no effect and ±100 for the full control effect; nearly all actives have a fitted effect of over 65% in size
#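 First, reporter cells (HEPG2 CAGA-GFP) rested 2 h at 37 degrees C. Next, compounds were pinned in and TGF-beta added to 500 pg/mL final. After 18 h, GFP was imaged per cell and summed per well.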
# DT40 TDP1 no CPT: qHTS for Inhibitors of human tyrosyl-DNA phosphodiesterase 1 (TDP1): qHTS in cells in absence of CPT. 420,000 compounds, 15% hits. AID 686978, 2013. DT40 Tdp1-/- hTDP1 cells, no CPT, ATP luminescence, 48 h. Potency, µM (doses to about 46.2 µM), inactives show top-dose activity change, negative = growth inhibition, most hits filed as inhibitors; also: potency is read from the fitted curve at half-maximal effect; % is scaled to controls: 0 for no effect and ±100 for the full control effect; nearly all actives have a fitted effect of over 55% in size
#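 Luminescent ATP content (CellTiter-Glo) served as the growth readout. Knockout chicken DT40 cells expressing human TDP1 were exposed to compounds without camptothecin for a minimum 48 hr at 37 °C.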
# IL-1B inflam inh: inhibitors of inflammasome signaling (IL-1 beta secretion); THP-1 LPS/ATP IL-1B secretion, AlphaLISA, 16 h; hits give low values; activity change, % at 57.5 µM; 360,000 compounds, 4.7% hits; AID 743279; in the data active = activity change below about -50%; inconclusive = mostly about -30% to -49%; also: % is scaled to controls: 0 for no effect and ±100 for the full control effect
#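 Secreted IL-1B measured by AlphaLISA bead assay after 16 h compound exposure of THP-1 cells; compounds (final up to 57.5 uM) added 1 h before LPS (250 ng/mL) and ATP (1.25 mM) stimulation; lower signal means less secretion.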
# HepG2 viability: kills HepG2 cells in TGF-b inhibitor counter-screen; HepG2 CAGA-GFP viability, ATP luminescence, 18 h; Potency, µM (doses to about 46.1 µM), for the others: top-dose activity change, negative = cytotoxicity, actives largely listed as cytotoxic; 410,000 compounds, 0.76% hits; also: potency is read from the fitted curve at half-maximal effect
#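 CellTiter-Glo luminescence gave cytotoxicity after 18 hours at 37 degrees C. The cells were HepG2 CAGA-GFP in 1% FBS DMEM, stimulated with 500 pg/mL TGF-beta after compound addition. %Activity was normalised to no-cell wells (complete cell-killing) and DMSO (no toxicity), and curves were fitted and classified.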
# * hit, by the source's call; ? = inconclusive; . = no result given; [ ] = another dose, or the depositor's remark. Sampled rows, rich in hits. Any-hit rate of the full collection: about 19%. Unless noted, calls follow the shape of the dose curve; as a rule, active = well fitted curve in the direction sought with a large enough effect; inconclusive = small, poorly fitted or top-dose-only effect, or another doubt; inactive = no such curve, though single readings can be large; an effect the other way counts as inactive or inconclusive.
SMILES,TDP1 block,DT40 TDP1 CPT,TGFb SMAD3 inh,DT40 TDP1 no CPT,IL-1B inflam inh,HepG2 viability
Cc1ccc2nc(C(F)(F)F)c(C#N)c(N)c2c1,0.0%,20.6µM*,?,16.4µM*,-101.4*,-4.3%
CCOc1ccccc1OCCOCCOc1ccccc1[N+](=O)[O-],-2.7%,-26.7%,-1.5%,10.3µM*,17.8,-0.2%
CC(=O)c1cccc(CN2CCCC(C(=O)c3ccc4c(c3)OCO4)C2)c1 (stereo not drawn),9.0%,2.3%,-19.0%,?,-18.2,-19.5%
O=C(CCSc1nc(-c2ccc3c(c2)OCO3)cc(C(F)(F)F)n1)NCc1ccccc1,1.2%,?,-7.9%,14.6µM*,14.5,-48.1%
Cc1cc(C)cc(OCC(=O)N(Cc2ccc(Cl)cc2)CC2CCCO2)c1 (stereo not drawn),-12.0%,?,?,?,.,-33.0%
CCOc1ccc(NC(=O)c2sc3nc4n(c(=O)c3c2C)CCC4)cc1,3.5%,?,1.1%,-12.5%,-12.4,3.9%
O=C(NC1CCCC1)C1C(c2ccccc2)=Nc2ccccc2N1C(=O)c1cc(Cl)cc(Cl)c1 (stereo not drawn),.,18.4µM*,.,29.1µM*,2.0,.
CC1(Oc2cccc(F)c2)CCN(Cc2ccc(-c3ccccn3)cc2)C1 (stereo not drawn),.,?,20.5%,18.4µM*,7.0,-30.1%
CCCn1cc(S(=O)(=O)c2ccccc2)c(=O)c2cc(F)c(N3CCCC(C)C3)cc21 (stereo not drawn),2.5%,?,?,?,.,-20.8%
COc1ccc(OCC(=O)OCc2cc(=O)n3cc(C)sc3n2)cc1,3.2%,-15.4%,-0.1%,-11.7%,.,-12.6%
CC(C)CC1OC(=O)C2=CCCCC21 (stereo not drawn),10.8%,.,.,.,.,.
CC(C)Oc1ccccc1OCCCOc1cccc2cccnc12,4.6%,?,-1.1%,20.6µM*,?,-9.5%
O=C(NCc1ccccc1)C(c1ccccc1)N(C(=O)c1csnn1)C1CCCC1 (stereo not drawn),.,3.3%,-5.3%,-28.7%,-0.9,-6.2%
Cn1nc(C(=O)N2CCCC2)c2ccccc2c1=O,6.5%,-16.1%,?,0.4%,6.7,-5.7%
COc1ccccc1Nc1nnc(SCC(=O)N2CCCC2=O)s1,-3.8%,-8.1%,-2.2%,-1.2%,11.7,-33.9%
CC(NC(=O)c1ccco1)C(=O)N1CCN(c2cccc(Cl)c2)CC1 (stereo not drawn),-0.2%,?,-2.3%,-25.7%,-5.0,-17.4%
COc1cccc(NC(=O)C2CC(=O)n3cnnc3S2)c1 (stereo not drawn),-4.0%,2.91µM*,-4.8%,5.17µM*,3.6,7.1%
CCOc1ccc(-n2c(C)nc3cc(C(=O)NCc4ccc(C)cc4)ccc32)cc1,2.6%,?,?,16.4µM*,.,3.5%
CC(=O)c1ccc(OCc2cc(C(=O)NC(C)c3cnn(C)c3)no2)cc1 (stereo not drawn),5.7%[56.1 µM],-29.1%,-2.4%,-5.0%,8.6,7.0%
CC(C)(C)OC(=O)N(Cc1ccccc1)Cc1cccc(OCc2cccc(NC(=O)c3ccccc3)c2)c1,.,23.1µM*,3.1%,23.1µM*,-4.8,-0.3%
C=C1CCN([C@@H](Cc2ccccc2)C(=O)NCc2ccccc2)S(=O)(=O)c2ccccc21,.,-24.2%,-16.6%,?,3.9,-15.0%
O=c1cccc2c1c1cc[nH]c3ccc(=O)n2c31,.,9.2µM*,?,18.4µM*,-71.8*,-26.7%
Cn1nc2c(c1C(=O)N1CCCC(C(=O)c3cc(F)ccc3F)C1)CCCC2 (stereo not drawn),.,16.4µM*,-4.1%,-36.1%,7.2,-16.2%
COc1cc(/C=C/C(=O)Nc2cccc(S(=O)(=O)NC3=NCCCCC3)c2)ccc1OCC#N,.,?,-6.9%,25.9µM*,-56.1*,5.5%
CCCC(=O)Nc1ccc2c(c1)nc(CN1CCN(C(=O)OCC)CC1)n2C(C)C,1.6%,0.651µM*,?,0.0651µM*,.,-13.7%
SMILES,TDP1 block,DT40 TDP1 CPT,TGFb SMAD3 inh,DT40 TDP1 no CPT,IL-1B inflam inh,HepG2 viability
CCOC(=O)C1CCCN(C(=O)Cn2ncc3c4ccccc4n(Cc4ccccc4)c3c2=O)C1 (stereo not drawn),7.6%,?,-23.4%,18.4µM*,.,-9.6%
Cc1csc(NC(=O)CSc2nnc(-c3ccoc3C)o2)n1,5.6%,?,-4.1%,?,3.1,-3.0%
Cc1c(NS(=O)(=O)c2ccc(NC(=O)CCC(=O)O)cc2)c(=O)n(-c2ccccc2)n1C,.,-20.8%,0.0%,2.5%,-71.1*,1.0%
NCCC(O)(P(=O)(O)O)P(=O)(O)O,8.9%,-15.4%,.,3.1%,.,.
Cc1cccc2nnc(-c3ccccc3)n12,.,7.4%,15.0%,10.8%,6.6,11.9%
COc1cc(/C=C/C(=O)N2CCN(Cc3ccccc3)CC2)cc(OC)c1OC,.,-72.8%,-19.6%,18.4µM*,3.6,-9.5%
CCC(C)Sc1ccc([C@@H]2[C@H]3C(=O)N(C)C(=O)[C@H]3[C@]3(C(=O)OC)CCCN23)cc1 (stereo partly drawn),3.9%,?,1.4%,14.6µM*,28.1,-5.0%
O=C(/C=C/c1ccccc1)OCCN1C(=O)c2ccccc2C1=O,.,0.4%,0.0%,-3.7%,2.3,4.9%
Cn1c(CSc2ccccc2)c(C#N)c2ccccc21,.,-3.5%,-1.6%,-27.1%,-15.0,0.3%
COc1cc(NC(=S)Nc2cccc(Cl)c2Cl)c(OC)cc1Cl,-3.1%,0.3%,0.0%,-25.9%,-11.8,-5.5%
COc1ccc(-c2cn3c(n2)sc2cc(C(=O)NCC(C)c4ccccc4)ccc23)cc1 (stereo not drawn),0.0%,?,-28.5%,5.8µM*,.,-31.4%
CN1CCN(c2ncc3nc(-c4cc(F)cc(F)c4)c(=O)n(-c4ccccc4)c3n2)CC1,.,-11.5%,.,-18.2%,.,.
CN1/C(=C\C=C(C#N)C#N)C(C)(C)c2ccccc21,5.8%,-7.0%,-0.2%,-16.1%,19.4,3.4%
Cc1ccc2onc(CC(=O)N3CCN(c4cc(Cl)ccc4C)CC3)c2c1,3.9%,?,?,16.4µM*,.,-17.5%
CCCC(=O)O/N=C(\c1ccccc1)c1ccncc1,.,-5.3%,-8.8%,-5.6%,-5.6,-3.6%
CCC(CO)Oc1cc(NCc2cccc(Cl)c2)c2ncn(C(C)C)c2c1 (stereo not drawn),10.8%,?,20µM*,?,-2.7,-76.1%

# Source: PubChem
